Our source for the growth inhibition values is PubChem BioAssay (NCI).

The panel holds about 79,000 compounds, 15% with a hit somewhere; the sample as a whole holds those more often. Unmarked numbers belong to inactive results. Activity calls are given as the source filed them. No stated cut-off is given here; in the data, active means growth inhibition above about 70%; inactive means the rest.

The nature of experiment [1]: NCI Yeast Anticancer Drug Screen. Data for the rad50 strain (AID 155).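 Further: 0% = growth of vehicle-only cultures of the same strain.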 The note with it: S. cerevisiae rad50 strain growth inhibition, active compounds read high. Put shortly: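 Relative growth inhibition (compound vs vehicle) was measured in yeast with a defined repair-gene alteration.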
Experiment [2] is described as follows: NCI Yeast Anticancer Drug Screen. Data for the mec2-1 strain (AID 157). The note with it: S. cerevisiae mec2-1 strain, active compounds read high. The method, boiled down:
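Each compound was tested on mec2-1 yeast, a strain altered in DNA damage repair or cell cycle control. Growth inhibition is reported relative to vehicle.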

A short description of experiment [3]: NCI Yeast Anticancer Drug Screen. Data for the sgs1 mgt1 strain (AID 161).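 Further: 0% = growth of cultures given vehicle only.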 The note with it: S. cerevisiae sgs1 mgt1 strain, active compounds read high. Put shortly: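 Inhibition of yeast growth, normalised to vehicle-treated controls, is reported for a strain bearing genetic alterations in DNA damage repair.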
Experiment [4] in a line: NCI Yeast Anticancer Drug Screen. Data for the cln2 rad14 strain (AID 165).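 Further: 0% = growth equal to vehicle treated cultures.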 The note with it: S. cerevisiae cln2 rad14 strain, active compounds read high. The method, boiled down:
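Test compounds were added to cln2 rad14 yeast cultures; inhibition of growth was then determined by comparison with vehicle treatment.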

Experiment [5] is described as follows: NCI Yeast Anticancer Drug Screen. Data for the bub3 strain (AID 167). The following applies: S. cerevisiae bub3 mutant strain, active compounds read high. The method, boiled down: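 Screening used yeast with an engineered genetic alteration affecting cell cycle control. Compound-exposed cultures were compared with vehicle cultures, and reduced growth was taken as inhibition.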

Experiment [6] can be described thus: NCI Yeast Anticancer Drug Screen. Data for the mlh1 rad18 strain (AID 175). The following applies: S. cerevisiae mlh1 rad18 strain growth inhibition, active compounds read high. The method, boiled down: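 Inhibition values reflect reduced growth of mutant yeast versus vehicle-treated controls following compound exposure; the mutations affect DNA damage repair.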
Setting [7] is: at 5.0 µM (retest, dose inferred, filed as 0.5).
[8] abbreviates: at 50.0 µM (retest, dose inferred, filed as 5.0).

As to `COC(=O)CSc1nc2[nH]c(SC)c(C(N)=O)c2c(=O)n1-c1ccccc1`, the growth inhibition is -2% in experiment [1] (setting [7]); -4% in experiment [1] (setting [8]); 2.35% in experiment [1] (at 50.0 µM); -2% in experiment [2] (setting [7]); -22% in experiment [2] (setting [8]); 29.4% in experiment [2] (at 50.0 µM). In addition, the growth inhibition in experiment [3] (setting [7]) is 3%; in experiment [3] (setting [8]), -7%; in experiment [3] (at 50.0 µM) it was 7.25%; in experiment [4] (setting [7]), -5%; in experiment [4] (setting [8]) it was 3%; in experiment [4] (at 50.0 µM), 46.2%. The growth inhibition in experiment [5] (setting [7]) is 18%; in experiment [5] (setting [8]), 21%; in experiment [5] (at 50.0 µM), 7.8%; in experiment [6] (setting [7]), -14%; in experiment [6] (setting [8]) it was -19%; in experiment [6] (at 50.0 µM), 9.8%.

For the compound `C=CC1(NC(=O)c2ccccc2)CCC(C(C)(C)C)CC1` (stereo not given), the growth inhibition in experiment [1] (setting [7]) was -10%; in experiment [1] (setting [8]), 96% (active); in experiment [1] (at 50.0 µM) it was 48.9%; in experiment [2] (setting [7]) it was -5%; in experiment [2] (setting [8]) it was 89% (active); in experiment [2] (at 50.0 µM) it was -0.2%. The growth inhibition in experiment [3] (setting [7]) is -5%; in experiment [3] (setting [8]), 94% (active); in experiment [3] (at 50.0 µM), 43.6%; in experiment [4] (setting [7]), 5%; in experiment [4] (setting [8]), 86% (active); in experiment [4] (at 50.0 µM), 10.6%. In addition, the growth inhibition is 2% in experiment [5] (setting [7]); 95% (active) in experiment [5] (setting [8]); 49.9% in experiment [5] (at 50.0 µM); -7% in experiment [6] (setting [7]); 93% (active) in experiment [6] (setting [8]); 40.4% in experiment [6] (at 50.0 µM).

For the compound `COC(=O)c1ccccc1NC(=O)C(=O)Cc1nc2c3c(ccc2[nH]c1=O)C(=O)c1ccccc1C3=O`, the growth inhibition is 35% in experiment [1] (setting [7]); 98% (active) in experiment [1] (setting [8]); 85.4% (active) in experiment [1] (at 50.0 µM); 12% in experiment [2] (setting [7]); 99% (active) in experiment [2] (setting [8]); 25.8% in experiment [2] (at 50.0 µM). Further, the growth inhibition is 6% in experiment [3] (setting [7]); 99% (active) in experiment [3] (setting [8]); 16.2% in experiment [3] (at 50.0 µM); 5% in experiment [4] (setting [7]); 98% (active) in experiment [4] (setting [8]); -26.9% in experiment [4] (at 50.0 µM). The growth inhibition in experiment [5] (setting [7]) was 6%; in experiment [5] (setting [8]), 99% (active); in experiment [5] (at 50.0 µM) it was 16.3%; in experiment [6] (setting [7]) it was 16%; in experiment [6] (setting [8]), 66%; in experiment [6] (at 50.0 µM), 66.6%.

As to `NC(C(=O)O)C1=CCCCCC1` (stereo not given), the growth inhibition in experiment [1] (setting [7]) was 2%; in experiment [1] (setting [8]), -6%; in experiment [1] (at 50.0 µM) it was 49.5%; in experiment [2] (setting [7]), 20%; in experiment [2] (setting [8]), 66%; in experiment [2] (at 50.0 µM) it was 13.8%. The growth inhibition in experiment [3] (setting [7]) was 6%; in experiment [3] (setting [8]), -1%; in experiment [3] (at 50.0 µM), 9.35%; in experiment [4] (setting [7]), 12%; in experiment [4] (setting [8]) it was 54%; in experiment [4] (at 50.0 µM), -6.65%. Moreover, the growth inhibition was 63% in experiment [5] (setting [7]); 98% (active) in experiment [5] (setting [8]); -5.95% in experiment [5] (at 50.0 µM); -3% in experiment [6] (setting [7]); -4% in experiment [6] (setting [8]); 15.4% in experiment [6] (at 50.0 µM).

For `CCCCSc1nc2c([nH]1)c(=S)n(C)c(=S)n2C`, the growth inhibition in experiment [1] (setting [7]) is 2%; in experiment [1] (setting [8]) it was 80% (active); in experiment [1] (at 50.0 µM) it was 63.5%; in experiment [2] (setting [7]) it was 20%; in experiment [2] (setting [8]), 91% (active); in experiment [2] (at 50.0 µM), 82% (active). Further, the growth inhibition is 12% in experiment [3] (setting [7]); 67% in experiment [3] (setting [8]); 55.5% in experiment [3] (at 50.0 µM); -5% in experiment [4] (setting [7]); 85% (active) in experiment [4] (setting [8]); 69.7% in experiment [4] (at 50.0 µM). The growth inhibition in experiment [5] (setting [7]) was -12%; in experiment [5] (setting [8]), 92% (active); in experiment [5] (at 50.0 µM) it was 66.3%; in experiment [6] (setting [7]), -7%; in experiment [6] (setting [8]), 86% (active); in experiment [6] (at 50.0 µM), 81.2% (active).

With `COc1cc(C)cc(C(=O)OCc2ccccc2)c1C1=C(Cl)C(=O)C(Cl)=CC1=O`, the growth inhibition was 16% in experiment [1] (setting [7]); 16% in experiment [1] (setting [8]); 85.5% (active) in experiment [1] (at 50.0 µM); 12% in experiment [2] (setting [7]); 12% in experiment [2] (setting [8]); 83.9% (active) in experiment [2] (at 50.0 µM). The growth inhibition is 5% in experiment [3] (setting [7]); 5% in experiment [3] (setting [8]); 87.5% (active) in experiment [3] (at 50.0 µM); 10% in experiment [4] (setting [7]); 10% in experiment [4] (setting [8]); 82% (active) in experiment [4] (at 50.0 µM). The growth inhibition in experiment [5] (setting [7]) is -16%; in experiment [5] (setting [8]) it was -16%; in experiment [5] (at 50.0 µM), 80.5% (active); in experiment [6] (setting [7]), 4%; in experiment [6] (setting [8]), 4%; in experiment [6] (at 50.0 µM) it was 74.5% (active).

Turning to `O=c1cc2cccccc-2cc1O`, the growth inhibition is -132% in experiment [1] (setting [7]); 94% (active) in experiment [1] (setting [8]); 87.2% (active) in experiment [1] (at 50.0 µM); -42% in experiment [2] (setting [7]); 95% (active) in experiment [2] (setting [8]); 70% (active) in experiment [2] (at 50.0 µM). In addition, the growth inhibition was -48% in experiment [3] (setting [7]); 96% (active) in experiment [3] (setting [8]); 83.5% (active) in experiment [3] (at 50.0 µM); -43% in experiment [4] (setting [7]); 89% (active) in experiment [4] (setting [8]); 86% (active) in experiment [4] (at 50.0 µM). The growth inhibition was -65% in experiment [5] (setting [7]); 95% (active) in experiment [5] (setting [8]); 91.5% (active) in experiment [5] (at 50.0 µM); -130% in experiment [6] (setting [7]); 95% (active) in experiment [6] (setting [8]); 86.3% (active) in experiment [6] (at 50.0 µM).

As to `CCCCCCCCCCCCCC(=O)NO`, the growth inhibition in experiment [1] (setting [7]) is 97% (active); in experiment [1] (setting [8]) it was 97% (active); in experiment [1] (at 50.0 µM), 89.2% (active); in experiment [2] (setting [7]) it was 99% (active); in experiment [2] (setting [8]), 98% (active); in experiment [2] (at 50.0 µM), 91.3% (active). The growth inhibition was 99% (active) in experiment [3] (setting [7]); 98% (active) in experiment [3] (setting [8]); 92.8% (active) in experiment [3] (at 50.0 µM); 89% (active) in experiment [4] (setting [7]); 96% (active) in experiment [4] (setting [8]); 88.2% (active) in experiment [4] (at 50.0 µM). Further, the growth inhibition in experiment [5] (setting [7]) was 99% (active); in experiment [5] (setting [8]), 98% (active); in experiment [5] (at 50.0 µM), 90.2% (active); in experiment [6] (setting [7]), 99% (active); in experiment [6] (setting [8]), 97% (active); in experiment [6] (at 50.0 µM), 89.1% (active).

For `CCCCc1ccc2c(c1)Nc1cc3ccccc3cc1N2`, the growth inhibition in experiment [1] (setting [7]) was -3%; in experiment [1] (setting [8]) it was 55%; in experiment [1] (at 50.0 µM), 86.3% (active); in experiment [2] (setting [7]), 1%; in experiment [2] (setting [8]) it was 26%; in experiment [2] (at 50.0 µM), 44.5%. For the same compound, the growth inhibition in experiment [3] (setting [7]) is 0%; in experiment [3] (setting [8]), 56%; in experiment [3] (at 50.0 µM), 54.9%; in experiment [4] (setting [7]), -13%; in experiment [4] (setting [8]), 30%; in experiment [4] (at 50.0 µM), 33.4%. Further, the growth inhibition in experiment [5] (setting [7]) is 6%; in experiment [5] (setting [8]), 81% (active); in experiment [5] (at 50.0 µM), 77.8% (active); in experiment [6] (setting [7]), 7%; in experiment [6] (setting [8]), 59%; in experiment [6] (at 50.0 µM) it was 95% (active).

Take `CNC1C(O)C(NC)C2OC3(O)C(=O)CC(C)OC3OC2C1O` (stereo not given): the growth inhibition in experiment [1] (setting [7]) is -7%; in experiment [1] (setting [8]) it was 6%; in experiment [1] (at 50.0 µM), 84.1% (active); in experiment [2] (setting [7]), 1%; in experiment [2] (setting [8]), -19%; in experiment [2] (at 50.0 µM), 89.8% (active). The growth inhibition in experiment [3] (setting [7]) is -7%; in experiment [3] (setting [8]) it was -1%; in experiment [3] (at 50.0 µM) it was 9.05%; in experiment [4] (setting [7]), 17%; in experiment [4] (setting [8]), 23%; in experiment [4] (at 50.0 µM) it was 83.7% (active). The growth inhibition in experiment [5] (setting [7]) is -1%; in experiment [5] (setting [8]), -9%; in experiment [5] (at 50.0 µM), 86.3% (active); in experiment [6] (setting [7]) it was -27%; in experiment [6] (setting [8]) it was -30%; in experiment [6] (at 50.0 µM), 86.7% (active).
